# Data: PubChem BioAssay AID1159580 (chemical genetic matrix, 2015)
# Out of some 5,500 compounds screened, about 2,000 (36%) were called active. Roughly 18% stayed inconclusive and do not appear here. The list shows a part of the results. A number with no mark means an inactive call. No stated cut-off is given here; in the data, active means normalized growth mostly below about 0.91 (no sharp cut-off); inconclusive means no clear call, values can overlap the other calls; inactive means mostly above about 0.92.
# Test: chemical genetic growth profiling, strain panel (AID 1159580);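 further: tested at 20 µM; growth read once vehicle control cultures reached saturation at 30 °C; 1 = growth at the plate median or of vehicle wells; lower values mean less growth of the strain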
# Conditions: growth OD
structure (smiles),measurement,setting,value
Cc1cc(=O)[nH]c(=S)[nH]1,normalized growth,"S. cerevisiae deletion strains, locus YJR075W, strain HOC1, hits give low values",1.02
same,normalized growth,"S. cerevisiae deletion strains, locus YKL009W, strain mrt4, hits give low values",0.999
same,normalized growth,"S. cerevisiae deletion strains, locus YKL068W, hits give low values",1
same,normalized growth,"S. cerevisiae deletion strains, locus YKL085W, strain MDH1 (second series), hits give low values",0.977
same,normalized growth,"S. cerevisiae deletion strains, locus YKL085W, strain MDH1, hits give low values",0.977
same,normalized growth,"S. cerevisiae deletion strains, locus YKL160W, strain elf1, hits give low values",0.974
same,normalized growth,"S. cerevisiae deletion strains, locus YKL190W, strain CNB1, hits give low values",1
same,normalized growth,"S. cerevisiae deletion strains, locus YKR001C, strain vps1, hits give low values",1.01
same,normalized growth,"S. cerevisiae deletion strains, locus YKR026C, strain gcn3, hits give low values",0.992
same,normalized growth,"S. cerevisiae deletion strains, locus YKR091W, strain srl3, hits give low values",0.967
same,normalized growth,"S. cerevisiae deletion strains, locus YLL001W, strain dnm1, hits give low values",1.01
same,normalized growth,"S. cerevisiae deletion strains, locus YLL026W, hits give low values",0.979
same,normalized growth,"S. cerevisiae deletion strains, locus YLL041C, strain sdh2, hits give low values",0.978
same,normalized growth,"S. cerevisiae deletion strains, locus YLR027C, strain aat2, hits give low values",0.973
same,normalized growth,"S. cerevisiae deletion strains, locus YLR039C, strain RIC1, hits give low values",1.03
same,normalized growth,"S. cerevisiae deletion strains, locus YLR058C, strain SHM2, hits give low values",1.01
same,normalized growth,"S. cerevisiae deletion strains, locus YLR102C, strain apc9, hits give low values",1
same,normalized growth,"S. cerevisiae deletion strains, locus YLR113W, strain HOG1, hits give low values",1.03
same,normalized growth,"S. cerevisiae deletion strains, locus YLR221C, strain rsa3, hits give low values",0.973
same,normalized growth,"S. cerevisiae deletion strains, locus YLR258W, strain gsy2, hits give low values",0.98
same,normalized growth,"S. cerevisiae deletion strains, locus YLR262C, strain YPT6 (second series), hits give low values",0.981
same,normalized growth,"S. cerevisiae deletion strains, locus YLR262C, strain YPT6, hits give low values",1.07
same,normalized growth,"S. cerevisiae deletion strains, locus YLR268W, strain sec22, hits give low values",1.08
same,normalized growth,"S. cerevisiae deletion strains, locus YLR320W, strain mms22, hits give low values",0.956
same,normalized growth,"S. cerevisiae deletion strains, locus YLR330W, strain CHS5, hits give low values",1.01
same,normalized growth,"S. cerevisiae deletion strains, locus YLR342W, strain FKS1 (second series), hits give low values",1
same,normalized growth,"S. cerevisiae deletion strains, locus YLR342W, strain FKS1, hits give low values",0.985
same,normalized growth,"S. cerevisiae deletion strains, locus YLR357W, strain rsc2, hits give low values",0.944
same,normalized growth,"S. cerevisiae deletion strains, locus YLR370C, strain arc18, hits give low values",0.973
same,normalized growth,"S. cerevisiae deletion strains, locus YLR371W, strain rom2, hits give low values",1.02
same,normalized growth,"S. cerevisiae deletion strains, locus YLR384C, strain iki3, hits give low values",0.989
same,normalized growth,"S. cerevisiae deletion strains, locus YLR418C, strain cdc73, hits give low values",1.02
same,normalized growth,"S. cerevisiae deletion strains, locus YML016C, strain PPZ1, hits give low values",1.01
same,normalized growth,"S. cerevisiae deletion strains, locus YML032C, strain rad52, hits give low values",1.04
same,normalized growth,"S. cerevisiae deletion strains, locus YML120C, strain ndi1, hits give low values",0.972
same,normalized growth,"S. cerevisiae deletion strains, locus YML124C, strain tub3, hits give low values",1
same,normalized growth,"S. cerevisiae deletion strains, locus YMR058W, strain fet3, hits give low values",0.976
same,normalized growth,"S. cerevisiae deletion strains, locus YMR078C, strain ctf18, hits give low values",1.01
same,normalized growth,"S. cerevisiae deletion strains, locus YMR125W, strain sto1, hits give low values",0.933
same,normalized growth,"S. cerevisiae deletion strains, locus YMR129W, hits give low values",0.969
same,normalized growth,"S. cerevisiae deletion strains, locus YMR205C, strain PFK2, hits give low values",0.976
same,normalized growth,"S. cerevisiae deletion strains, locus YMR223W, strain ubp8, hits give low values",0.989
same,normalized growth,"S. cerevisiae deletion strains, locus YMR231W, strain pep5, hits give low values",1
same,normalized growth,"S. cerevisiae deletion strains, locus YMR263W, strain SAP30, hits give low values",1.03
same,normalized growth,"S. cerevisiae deletion strains, locus YMR307W, strain GAS1, hits give low values",1.05
same,normalized growth,"S. cerevisiae deletion strains, locus YNL067W, strain RPL9B, hits give low values",1.02
same,normalized growth,"S. cerevisiae deletion strains, locus YNL071W, strain lat1, hits give low values",0.963
same,normalized growth,"S. cerevisiae deletion strains, locus YNL128W, strain TEP1, hits give low values",1
same,normalized growth,"S. cerevisiae deletion strains, locus YNL153C, strain GIM3, hits give low values",1.03
same,normalized growth,"S. cerevisiae deletion strains, locus YNL183C, strain NPR1, hits give low values",0.977
same,normalized growth,"S. cerevisiae deletion strains, locus YNL209W, strain ssb2, hits give low values",0.973
same,normalized growth,"S. cerevisiae deletion strains, locus YNL233W, strain BNI4, hits give low values",1.02
same,normalized growth,"S. cerevisiae deletion strains, locus YNL248C, strain rpa49, hits give low values",0.872 (active)
same,normalized growth,"S. cerevisiae deletion strains, locus YNL250W, strain rad50, hits give low values",1.01
same,normalized growth,"S. cerevisiae deletion strains, locus YNL271C, strain bni1, hits give low values",1.01
same,normalized growth,"S. cerevisiae deletion strains, locus YNL298W, strain CLA4, hits give low values",1.01
same,normalized growth,"S. cerevisiae deletion strains, locus YNL307C, strain MCK1, hits give low values",1.01
same,normalized growth,"S. cerevisiae deletion strains, locus YNL322C, strain KRE1 (second series), hits give low values",0.969
same,normalized growth,"S. cerevisiae deletion strains, locus YNL322C, strain KRE1, hits give low values",1
same,normalized growth,"S. cerevisiae deletion strains, locus YNR049C, strain mso1, hits give low values",0.978
same,normalized growth,"S. cerevisiae deletion strains, locus YNR052C, strain pop2, hits give low values",1.01
same,normalized growth,"S. cerevisiae deletion strains, locus YOL006C, strain TOP1, hits give low values",1.08
same,normalized growth,"S. cerevisiae deletion strains, locus YOL012C, strain htz1",1.27
same,normalized growth,"S. cerevisiae deletion strains, locus YOL147C, strain pex11, hits give low values",1
same,normalized growth,"S. cerevisiae deletion strains, locus YOR001W, strain rrp6, hits give low values",0.975
same,normalized growth,"S. cerevisiae deletion strains, locus YOR061W, strain CKA2, hits give low values",1.01
same,normalized growth,"S. cerevisiae deletion strains, locus YOR069W, strain VPS5, hits give low values",1.01
same,normalized growth,"S. cerevisiae deletion strains, locus YOR070C, strain gyp1, hits give low values",0.987
same,normalized growth,"S. cerevisiae deletion strains, locus YOR080W, strain dia2, hits give low values",0.965
same,normalized growth,"S. cerevisiae deletion strains, locus YOR083W, strain WHI5, hits give low values",0.964
same,normalized growth,"S. cerevisiae deletion strains, locus YOR106W, strain vam3, hits give low values",0.999
same,normalized growth,"S. cerevisiae deletion strains, locus YOR136W, strain idh2, hits give low values",1
same,normalized growth,"S. cerevisiae deletion strains, locus YOR144C, strain elg1, hits give low values",1
same,normalized growth,"S. cerevisiae deletion strains, locus YOR184W, strain ser1, hits give low values",1.01
same,normalized growth,"S. cerevisiae deletion strains, locus YOR231W, strain MKK1, hits give low values",1.03
same,normalized growth,"S. cerevisiae deletion strains, locus YOR265W, strain rbl2, hits give low values",0.98
same,normalized growth,"S. cerevisiae deletion strains, locus YOR270C, strain vph1, hits give low values",0.976
same,normalized growth,"S. cerevisiae deletion strains, locus YOR290C, strain snf2, hits give low values",0.94
same,normalized growth,"S. cerevisiae deletion strains, locus YOR316C, strain cot1, hits give low values",1.01
same,normalized growth,"S. cerevisiae deletion strains, locus YPL051W, strain arl3, hits give low values",0.982
same,normalized growth,"S. cerevisiae deletion strains, locus YPL055C, strain LGE1, hits give low values",1
same,normalized growth,"S. cerevisiae deletion strains, locus YPL078C, strain atp4, hits give low values",0.973
same,normalized growth,"S. cerevisiae deletion strains, locus YPL106C, strain sse1, hits give low values",0.919
same,normalized growth,"S. cerevisiae deletion strains, locus YPL240C, strain hsp82, hits give low values",0.958
same,normalized growth,"S. cerevisiae deletion strains, locus YPL241C, strain CIN2, hits give low values",1.01
same,normalized growth,"S. cerevisiae deletion strains, locus YPL256C, strain CLN2, hits give low values",1.12
same,normalized growth,"S. cerevisiae deletion strains, locus YPR119W, strain clb2, hits give low values",1
same,normalized growth,"S. cerevisiae deletion strains, locus YPR141C, strain kar3, hits give low values",1
same,normalized growth,"S. cerevisiae deletion strains, locus YPR163C, strain tif3, hits give low values",1.01
same,normalized growth,"S. cerevisiae deletion strains, locus YPR167C, strain met16, hits give low values",1.01
same,normalized growth,"S. cerevisiae deletion strains, strain wtn01, hits give low values",1.03
same,normalized growth,"S. cerevisiae strains, strain wild type, hits give low values",1.01
